Measurements reported in the supplement of paper PMC6555819.

System: PPARg homodimer (NR concentration 180 nM)
Test: PBM binding z-score (relative to random genomic background probes); higher = stronger binding; sequences stand for … in GC…GCGATTGACAGCGTAGAATGAAGG
Procedure, shortened: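 Antibodies against each partner of ligand-free nuclear receptor dimers (one per run) detected binding on custom Agilent 4×180K protein-binding microarrays after 1 h incubation. The double-stranded probes had 34-nt variable regions carrying direct-repeat seeds, single-nucleotide variants, half-site ablations and random human genomic background sequences. Binding z-scores, from regression-normalized fluorescence, use the random background probes as reference.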

| Sequence | PBM binding z-score |
| --- | --- |
| CAAACTAGGTTAAGAGGTCAAAGTCCGCTTCCCG | 4.58 |
| CGTCCAAGGTCAGCAGGTCCGTGAAAGCGACGTG | 1.99 |
| CGTCATAGTTCAACTAAGGTAACGTAAAGCACGC | 1.81 |
| ACCTCTAGGTAAAAGTTCAGTGAATCCCGAGGAT | 0.975 |
| GCATATAGGTAATACAAGGTGAAAGCCCGATTGT | 0.757 |
| CGAACTAGGTCATTGACAGTACAGTGAATAGTAA | 1.89 |
| AGTCAAAGTTCATTAGGTAACGTAAGATTCAGCT | 3.26 |
| TCTTGTAGATCAACCGGAGGTTAAGAAAGATCGA | -0.156 |
| CGAACTAGGTCAGAACAGGCCAGTGAAGGATGAT | 1.63 |
| ATCTCTAGGTAAGACTCAGTTCAGTTAAGAACGC | 1.1 |
| AGAATGAGCTTACCAAAGATCAGGGAAACGCTTG | -0.572 |
| GATACAGGATCAAGGCCAGAGTACGCGTATTGAT | -0.0406 |
| CGAACTAGGTCAGAACAGGACTGTGAAGGATGAT | 0.61 |
| GCTGCTAGGGCAACTGATGGTCAGCTAAAGCTCG | -0.93 |
| CTCGAAAGGTCGTGCTCGGGTGAGTATACCAAAC | 1.58 |
| GCTTGTAGATCAAGGTTAAGACAGACTAAGCTAA | 0.0438 |
| TCTATTAGCTGATTAGGGCAACCGAAACAGCGGA | -0.183 |
| ACTTACGGGTCAAAGAGGTTATAGCACGCGTATA | 3.6 |
| TCTAGTTGGTCAAAGGACACACACTCGAAATGCG | 1.9 |
| GCTGCTAGCTCAGGTTGGTCAGCTAACGGGTACG | -1.31 |

| Sequence | PBM binding z-score |
| --- | --- |
| GCTGCTAGGTCAACTGATGGGCAGCTAAAGCTCG | 0.434 |
| CGGACTGGGGCATAAGGTTACCATAAGCCAGCCC | 1.19 |
| CCTACTGGGCCAAAGGTCATTGCTTCCAATGCTC | 2.84 |
| TCTATCAGTTGATTAGGGCAACCGAAACAGCGGA | -0.273 |
| TCGAGTAGGTGAGGGGCATTCAGAATGGCGTCGA | 0.149 |
| CCGAATGGGGCATAAGGTTACCATAAGCCAGCCC | 0.844 |
| CGTCCAAGGTCAATGCTAGGTCCGTGAAAGCATT | 3.68 |
| CCGACTGGGGCAGAAAGGTTATCATACCATCCGG | 0.664 |
| AGAATGAGGTTACCAAAGAGCAGGGAAACGCTTG | 0.046 |
| TCTTGTAGAGCAGCAGGTTAAGAAAGCTGGCCAA | -0.986 |
| CAAACTAGATCACAGAGGTCAAAGTCCGTGCGTA | 4.38 |
| CCTACAGGGCCATTCAGAGGTCATTGATCATATG | 1.96 |
| CGAACTAGCTCATTGACAGGACAGTGAATAGTAA | -0.35 |
| GGAACGAGGGCATTCGGGTTGATAGCATGGCGAT | 0.523 |
| CTCGAAAGGTCCTGCTCAGGTGAGTATACCAAAC | -0.47 |
| AGAATGAGGATATACGTAGATCAGGGAAGAAAGT | 0.0264 |
| ATCGAAAGGTCTAGGTGAGTATAGAGAAAGGGAA | 0.408 |
| TTACCAAGGTGAGCTGAGGTCGTTGATCCAACTC | -0.21 |
| GATACAGAGTCAAGGCCAGAGTACGCGTATTGAT | -0.301 |
| CGTCCAAGGTCAGAGAGATCAGTGAATGCCGAGT | 1.89 |
